The panel holds about 83,000 compounds, 20% with a hit somewhere; the sample as a whole holds those more often.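 Each cell line was grown in a 96-well plate and treated with one concentration of compound for 48 hours. Values below 10 were considered active.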 A number with no mark means an inactive call. Activity calls are given as the source filed them.
Tests used:
Test in all cases: NCI-60 one-dose screen, 48 h (100 = growth as untreated, 0 = no growth, -100 = all killed)
Details in all cases: 10 µM unless noted
[1] = tested on: NCI-H23 lung
[2] = tested on: NCI-H226 lung
[3] = tested on: NCI-H322M lung
[4] = tested on: HOP-62 NSCLC
[5] = tested on: NCI-H460 lung
[6] = tested on: HOP-92 NSCLC
[7] = tested on: NCI-H522 lung
[8] = tested on: A549/ATCC NSCLC
[9] = tested on: 786-0 renal
[10] = tested on: COLO 205 colon

SMILES	growth [1]	growth [2]	growth [3]	growth [4]	growth [5]	growth [6]	growth [7]	growth [8]	growth [9]	growth [10]
COc1cc(-c2c(-c3ccccc3)c[nH]c2C(=O)NCCCO)c(OC)c2c1OCO2	96.3%	95%	95.9%	98.2%	110%	97%	93.9%	103%	102%	114%
O=C(/C=C/c1ccco1)Nc1ncc(Cc2ccc(F)cc2)s1	23.4%	51.8%	47.2%	25.8%	6.54% (active)	90.5%	-2.92% (active)	23.9%	38.4%	4.77% (active)
COC(=O)c1nc(-c2ccccc2)oc1S(=O)(=O)N1CCN(c2ccc(OC)cc2)CC1	89.1%	91.5%	91.1%	94.5%	98.5%	60%	48.3%	95.9%	60.9%	61.7%
Cc1ccc(NC(=O)c2ccc(Nc3ncnc4c3cnn4-c3cccc(F)c3)cc2)cc1	99.6%	96.5%	103%	94.7%	102%	102%	96%	99.9%	95.8%	109%
COC(=O)CCc1c(/C=C2\N=C(c3ccc[nH]3)C=C2OC)[nH]c(C)c1C(=O)OCc1ccccc1	20.4%	19.6%	55.9%	-3.97% (active)	12.4%	-9.37% (active)	-20.3% (active)	11.9%	-26.2% (active)	4.96% (active)
C=C1C(=O)O[C@H]2[C@H]1CC/C(COC(=O)NCc1ccc(Cn3c(=O)sn(CCCC)c3=O)cc1)=C\CC[C@@]1(C)O[C@@H]21	80.8%	78.5%	105%	91.6%	95.4%	-6.79% (active)	-55.8% (active)	93.5%	41.8%	-25% (active)
CC/C(=C(/c1ccc(Cl)cc1)c1ccc(OCCCN(C)C)cc1)c1ccc(OC)cc1	78.6%	104%	67.5%	99.1%	5.32% (active)	49.8%	87.3%	49.8%	57.9%	-65.3% (active)
Clc1ccc2c(NCCCn3cnc4c(N5CCCC5)nc(Cl)nc43)ccnc2c1	98.7%	102%	92.7%	91.5%	107%	107%	91.5%	96.5%	96.4%	88.2%
Cc1nn(-c2ccccc2)c(Oc2ccccc2)c1/C=N/NC(=O)Cn1c(=O)sc2ccccc21	37.4%	69.8%	74.9%	57.4%	55.6%	50.1%	40.6%	37.5%	74.5%	28.5%
O=C(COc1ccc(/C=C2\Oc3ccccc3C2=O)cc1)Nc1nccs1	87.6%	89.8%	89.3%	86.8%	107%	34.3%	-30.2% (active)	97.5%	88.1%	107%
Cc1ccc(-c2nn(CC(=O)N3CCOCC3)c(N)c2C#N)cc1	100%	102%	110%	108%	106%	111%	101%	95.8%	100%	122%
Nc1ccc(N)c2c1C(=O)c1cccc([N+](=O)[O-])c1C2=O	-29.1% (active)	16.6%	2.12% (active)	9.73% (active)	-3.34% (active)	63.3%	25.6%	20.8%	17.4%	66.3%
NC(=N\N=C/c1ccc(Cl)cc1Cl)/C(N)=N\N=C/c1ccc(Cl)cc1Cl	87.1%	62.8%	41%	83%	20.7%	43.8%	79.8%	62.5%	3.29% (active)	71.6%
CCOC(=O)C1=CCC(n2cc(F)c(=O)[nH]c2=O)O1 (stereo not given)	101%	103%	127%	122%	97.8%	107%	112%	102%	107%	109%
O=C1CCc2c(sc3[nH]c(=S)n(-c4cc(C(F)(F)F)cc(C(F)(F)F)c4)c(=O)c23)C1	-10.7% (active)	-19% (active)	9.28% (active)	-27.1% (active)	5% (active)	-61.8% (active)	-46.6% (active)	5.85% (active)	18.1%	-80% (active)
CC(C)(C)n1cc(-c2ccnc(NCCNS(=O)(=O)c3cccc4ccccc34)c2)c(-c2cccc(O)c2)n1	69.7%	75.3%	89.6%	88.2%	55.9%	64.5%	61.9%	62.7%	64.3%	-33.1% (active)
O=CN1N=C(c2cccc(Nc3ccncc3)c2)CC1c1ccc2c(c1)OCO2 (stereo not given)	89.7%	85.7%	99.4%	80.2%	105%	73.4%	83.3%	83.8%	95.3%	113%
Oc1cccc2c1NCCC2	13.6%	32.8%	38.3%	25.1%	5.35% (active)	-16.6% (active)	-2.3% (active)	12.9%	26.6%	38.6%
O=C1/C(=C/c2ccc(-c3ccc(Cl)cc3)o2)SC(=S)N1CCc1ccc(O)cc1	81.3%	84.1%	70.3%	46.8%	9.88% (active)	55.3%	-18.8% (active)	17.6%	60.9%	16.8%
Cc1ccc(Nc2oc(-c3ccccc3)nc2[P+](c2ccccc2)(c2ccccc2)c2ccccc2)cc1	-51.8% (active)	-13.8% (active)	-21.6% (active)	-51.1% (active)	-81.7% (active)	-44.8% (active)	-57.4% (active)	-25% (active)	-77.5% (active)	-34.7% (active)
Oc1ccc(C2OCCO2)c2cccnc12	33%	23.4%	92.5%	51.6%	68.1%	68.8%	92.9%	56.3%	97.9%	63.7%
Nc1ncc(-c2ccc3ncnc(N4CCc5cc(F)c(Cl)cc54)c3c2)cc1C(F)(F)F	47.6%	28.3%	19.8%	33.1%	28.2%	10.1%	20.3%	21.4%	15.8%	41.8%
O=C(Nc1ncc(Cc2ccccc2Cl)s1)c1ccc2c(c1)OCCO2	40.8%	30.1%	48.9%	28.3%	5.42% (active)	56.3%	1.6% (active)	20.8%	41.2%	-3.85% (active)
O=C1C=CC2(O)OC(c3ccccc3)CC(=O)C2=C1O (stereo not given)	79.2%	99.7%	90%	86.5%	93.6%	93.8%	-17% (active)	85.6%	93.6%	118%
O=C1c2ccccc2C(=O)c2cc(Cn3c[n+](Cc4ccc5ccccc5c4)c4ccccc43)ccc21	56.5%	63.9%	75.4%	76.2%	63.4%	15.6%	34.1%	91%	61.2%	24.4%
O=C(c1ccccc1)[C@@H](c1ccccc1)[C@]1(O)C(=O)Nc2ccccc21	95%	83.1%	87.4%	77.3%	95%	74%	93.7%	103%	97.7%	84.1%
COc1ccc(/C=N\NC(=O)c2ccc3nc(-c4ccc(Cl)cc4)[nH]c3c2)cc1	41.6%	73.8%	55.9%	30.3%	5.91% (active)	36%	82.6%	12%	3.15% (active)	22.9%
